This is an account of results in PubChem BioAssay (NCI).

Test systems include HCT-15 colon; HT29 colon; U251 CNS; PC-3 prostate; SK-MEL-5 melanoma; UACC-62 melanoma; LOX IMVI melanoma; SK-MEL-28 melanoma; SK-MEL-2 melanoma; EKVX NSCLC; SN12C renal; UO-31 renal; TK-10 renal; ACHN renal; CAKI-1 renal; A498 renal; SNB-19 CNS; MOLT-4 leukemia; CCRF-CEM leukemia.
Holding throughout (experiment): NCI-60 one-dose screen, 48 h (100 = growth as untreated, 0 = no growth, -100 = all killed)
Holding throughout (conditions): 10 µM unless noted

Each structure is given as a SMILES string. About 83,000 compounds went through this panel and 20% of them were active in at least one assay; those are over-represented in the sample as a whole.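 Negative percent growth values reflect cell death: -40 means 40% of the cells present at the start died, and -100 means all died.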 A number with no mark means an inactive call. Active and inactive are the calls of the source. How the source made its calls: active means growth percent below 10; inactive means the rest.

In the case of `CCCCN(CCCC)c1ccc(C(=N)c2ccc(N(CCCC)CCCC)cc2)cc1`, the growth in the assay with HCT-15 colon was -91.9% (active); with HT29 colon, -81.1% (active); in the assay with U251 CNS, -92.9% (active); with PC-3 prostate, -94.4% (active); in the assay with SK-MEL-5 melanoma it was -97% (active); with UACC-62 melanoma it was -81.6% (active). Moreover, the growth was -97.2% (active) in the assay with LOX IMVI melanoma; 9.39% (active) in the assay on SK-MEL-28 melanoma; -79.1% (active) in the assay on SK-MEL-2 melanoma; -13.9% (active) in the assay on EKVX NSCLC; -94.1% (active) in the assay with SN12C renal; -71.1% (active) with UO-31 renal. For the same compound, the growth in the assay on TK-10 renal is -83.9% (active); with ACHN renal, -100% (active); in the assay on CAKI-1 renal, -37.6% (active); with A498 renal it was -25.7% (active).
Consider `COc1ccc(/C=C2\Oc3cc(OCCCN4CCCC4)ccc3C2=O)cc1`, for which the growth in the assay on HCT-15 colon is 26.3%; in the assay on HT29 colon it was 17%; in the assay on SNB-19 CNS, 92.4%; in the assay on PC-3 prostate it was 85.5%; in the assay on UACC-62 melanoma, 100%; with LOX IMVI melanoma it was 13.3%. The growth with SK-MEL-28 melanoma is 103%; in the assay on SK-MEL-2 melanoma it was 100%; in the assay on EKVX NSCLC, 89.6%; in the assay on SN12C renal it was 90.4%; with UO-31 renal, 73.9%; in the assay on TK-10 renal, 95.2%. Also, the growth in the assay on ACHN renal is 92.6%; in the assay on CAKI-1 renal, 91.6%; with MOLT-4 leukemia, 72.2%.
Consider `O=C1c2c(Cl)c(Cl)c(Cl)c(Cl)c2C(=O)C2(Cl)CC=CCC12Cl` (configuration not stated), for which the growth in the assay with HCT-15 colon is -74.2% (active); in the assay with HT29 colon it was -39.2% (active); in the assay on SNB-19 CNS it was 13.5%; in the assay on PC-3 prostate, -55.4% (active); with SK-MEL-5 melanoma, 57.3%; in the assay on UACC-62 melanoma, 32.6%. The growth in the assay on LOX IMVI melanoma is -84.3% (active); in the assay with SK-MEL-28 melanoma it was -58.8% (active); in the assay on SK-MEL-2 melanoma it was -49.4% (active); in the assay with EKVX NSCLC, 98.7%; in the assay on SN12C renal, 24.4%; in the assay with UO-31 renal, 17.9%. Besides, the growth is -92.5% (active) in the assay on TK-10 renal, -81% (active) in the assay with ACHN renal, -15.1% (active) in the assay on CAKI-1 renal and 104% with A498 renal.
As to `Cc1[nH]c2ccc(F)cc2c1CCNC(=O)C1CCN(C(=O)c2ccccc2)C1` (configuration not stated), the growth with HCT-15 colon was 93.4% [25 µM]; in the assay on HT29 colon it was 101% [25 µM]; in the assay with SNB-19 CNS, 93.2% [25 µM]; in the assay on U251 CNS it was 92.8% [25 µM]; in the assay on PC-3 prostate, 79.9% [25 µM]; in the assay with UACC-62 melanoma, 93.3% [25 µM]. Further, the growth in the assay with SK-MEL-2 melanoma is 113% [25 µM]; in the assay with EKVX NSCLC, 80.5% [25 µM]; in the assay on SN12C renal it was 95% [25 µM]; in the assay with UO-31 renal it was 77.1% [25 µM]; in the assay on TK-10 renal, 86.9% [25 µM]; in the assay with ACHN renal, 96.3% [25 µM]. For the same compound, the growth was 77.1% [25 µM] in the assay with CAKI-1 renal, 43.8% [25 µM] in the assay with A498 renal and 91.6% [25 µM] in the assay on MOLT-4 leukemia.
For the compound `COC(=O)C(Sc1ccc(Cl)cc1)C1SC(=S)N(Cc2ccccc2)C1=O` (configuration not stated), the growth is 73.9% in the assay with HCT-15 colon; 111% in the assay on HT29 colon; 92.6% in the assay with SNB-19 CNS; 90.3% in the assay on U251 CNS; 97.4% in the assay with PC-3 prostate; 99.1% in the assay on UACC-62 melanoma. Further, the growth in the assay on LOX IMVI melanoma is 74.9%; in the assay with SK-MEL-2 melanoma, 96.3%; in the assay on SN12C renal it was 82.3%; in the assay with UO-31 renal, 60.2%; in the assay on TK-10 renal, 115%; in the assay with ACHN renal, 97.6%. Moreover, the growth with CAKI-1 renal is 100%; with A498 renal, 102%; with CCRF-CEM leukemia, 20.5%; in the assay with MOLT-4 leukemia, 62.1%.
As to `Clc1cccc(-c2cc(-c3ccc4c(c3)OCCO4)[nH]n2)c1`, the growth was 18.7% [25 µM] with HCT-15 colon; 7.83% [25 µM] (active) in the assay on HT29 colon; 27.4% [25 µM] with U251 CNS; 37.1% [25 µM] in the assay on PC-3 prostate; 5.53% [25 µM] (active) with SK-MEL-5 melanoma; 45.4% [25 µM] in the assay on UACC-62 melanoma. Moreover, the growth in the assay with LOX IMVI melanoma is 30.2% [25 µM]; with SK-MEL-28 melanoma it was 56% [25 µM]; with SK-MEL-2 melanoma it was 17.9% [25 µM]; with EKVX NSCLC, 24.3% [25 µM]; in the assay with SN12C renal, 36.3% [25 µM]; in the assay with UO-31 renal, 44.2% [25 µM]. Further, the growth in the assay on TK-10 renal is 61% [25 µM]; with ACHN renal it was 44.7% [25 µM]; with CAKI-1 renal it was 29% [25 µM]; in the assay on A498 renal, 6.47% [25 µM] (active); in the assay on CCRF-CEM leukemia, 17.9% [25 µM].
Turning to `C=C1CCC2C(C)(CO)C(O)CCC2(C)C1C/C=C1/C(=O)OCC1Oc1ccccc1C` (configuration not stated), the growth in the assay on HCT-15 colon was 55.9%; with HT29 colon, 42.8%; in the assay with SNB-19 CNS it was 83.4%; in the assay with PC-3 prostate, 86.3%; in the assay on SK-MEL-5 melanoma, 93.6%; in the assay on UACC-62 melanoma, 77.3%. Moreover, the growth was 2.56% (active) in the assay on LOX IMVI melanoma; 98% in the assay with SK-MEL-28 melanoma; 87.5% in the assay with SK-MEL-2 melanoma; 101% in the assay with EKVX NSCLC; 85.9% in the assay on SN12C renal; 93% in the assay with UO-31 renal. The growth was 136% with TK-10 renal; 91.6% with ACHN renal; 95.8% in the assay on CAKI-1 renal; 108% in the assay on A498 renal; 20.3% in the assay with CCRF-CEM leukemia.
On to `O=C(NNC(=O)N1c2ccccc2C=Cc2ccccc21)c1ccc2ccccc2c1`, for which the growth is 95.4% with HCT-15 colon; 88.6% in the assay with HT29 colon; 95.3% in the assay with SNB-19 CNS; 74.9% in the assay on PC-3 prostate; 92% in the assay on SK-MEL-5 melanoma; 81.1% with UACC-62 melanoma. The growth with LOX IMVI melanoma was 93.6%; in the assay with SK-MEL-28 melanoma it was 98.4%; with SK-MEL-2 melanoma, 98.5%; in the assay with EKVX NSCLC it was 89%; in the assay with SN12C renal, 90.5%; in the assay with UO-31 renal, 88%. Further, the growth in the assay on TK-10 renal was 102%; in the assay with ACHN renal it was 96.1%; in the assay on CAKI-1 renal, 96.8%; with A498 renal, 94.1%; with CCRF-CEM leukemia, 95%; in the assay with MOLT-4 leukemia it was 94.9%.
`O=C(Nc1cccc(-n2cc(-c3ccncc3)c(-c3ccc(Cl)c(O)c3)n2)c1)c1ccccc1`: the growth was 58.2% with HCT-15 colon; 53.5% with HT29 colon; 99.7% with SNB-19 CNS; 50.3% in the assay with PC-3 prostate; 59.4% in the assay with SK-MEL-5 melanoma; 68.3% with UACC-62 melanoma. The growth was 68.5% with LOX IMVI melanoma; 48.1% with SK-MEL-28 melanoma; 67.9% with SK-MEL-2 melanoma; 79.3% in the assay with SN12C renal; 83.1% in the assay on UO-31 renal; 109% in the assay on TK-10 renal. The growth in the assay on ACHN renal is 53.2%; with CAKI-1 renal it was 90.3%; with A498 renal, 72.3%; in the assay with CCRF-CEM leukemia, 67.5%; in the assay on MOLT-4 leukemia, 69.5%.
